Measurements reported in PubChem BioAssay.
A number with no mark means an inactive call. No rule for the calls is given here.

Target: Pantothenate synthetase (Mycobacterium tuberculosis (strain ATCC 25618 / H37Rv)) (UniProt P9WIL5)
Assay: Recombinant Mtb pantothenate synthetase (PanC) inhibitors, coupled enzyme, confirmatory (AID 375);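 also: 0% = full reaction with vehicle and 100% = no enzyme background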
Conditions: coupled enzyme assay; at 10 µM, stronger effect = higher value

Pantothenate synthetase (Mycobacterium tuberculosis (strain ATCC 25618 / H37Rv)), sequence (P9WIL5 whole entry, looked up): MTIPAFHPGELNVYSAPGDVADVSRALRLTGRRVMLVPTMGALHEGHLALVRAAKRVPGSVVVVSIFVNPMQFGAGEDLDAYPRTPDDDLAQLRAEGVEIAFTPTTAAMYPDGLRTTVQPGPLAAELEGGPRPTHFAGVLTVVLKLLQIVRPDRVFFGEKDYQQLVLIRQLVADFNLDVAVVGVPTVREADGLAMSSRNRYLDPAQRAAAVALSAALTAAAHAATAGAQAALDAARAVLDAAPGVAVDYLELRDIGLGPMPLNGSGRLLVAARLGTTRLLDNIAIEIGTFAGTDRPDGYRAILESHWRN

| SMILES | inhibition |
| --- | --- |
| O=C(Nc1nc(-c2ccccc2)cs1)C1CCCO1 (stereo not drawn) | 3% |
| CCc1ncc(C(O)c2cccc(OC)c2OC)n1C (stereo not drawn) | 0% |
| C#CCN1C(=O)C(O)(CC(=O)c2cccc(OC)c2)c2ccccc21 (stereo not drawn) | 0% |
| CC1CCN(C(=O)CSc2nc3ccccc3[nH]2)CC1 | 0% |
| O=C(O)CN(c1ccccc1)C1SC(=O)NC1=O (stereo not drawn) | 0% |
| Cc1ccc(N2CC(C)Cn3c2nc2c3c(=O)n(CC(=O)OCc3ccccc3)c(=O)n2C)cc1C (stereo not drawn) | 0% |
| O=c1oc2c3c4c(cc2s1)CCCN4CCC3 | 0% |
| COc1cccc(CNC(=O)C2CCN(S(=O)(=O)c3ccc(F)cc3)CC2)c1 | 8% |
| O=C(O)Cc1cc(I)c(Oc2ccc(O)c(I)c2)c(I)c1 | 0% |
| Cc1c(C#N)sc2nc(-c3ccccc3)nc(N3CCCC3)c12 | 0% |
| CCOC(=O)C(C)(C)Sc1nc2c(cnn2-c2ccc(Cl)cc2)c(=O)[nH]1 | 0% |
| COc1cccc(-c2noc(C3CCCN(C(=O)Cc4ccccc4)C3)n2)c1 (stereo not drawn) | 0% |
| CC[C@H]1OC(=O)C[C@@H](O)[C@H](C)[C@@H](O[C@@H]2O[C@H](C)C[C@H](N(C)C)[C@H]2O)[C@@H](CC=O)C[C@@H](C)C(=O)C=C[C@]2(C)O[C@H]2[C@@H]1C | 0% |
| C=CCOC(=O)C1=C(C)OC(N)=C(C#N)C1c1ccc2c(c1)OCO2 (stereo not drawn) | 9% |
| COc1cccc(C2CC(c3ccc(C)cc3)n3nc(N)nc3N2)c1 (stereo not drawn) | 15% |
| Brc1cccc(-c2cnc3n2CCCCC3)c1 | 4% |
| COc1ccc(/C(O)=C2/C(=O)C(=O)N(CC3CCCO3)C2c2cccc(OC)c2)cc1 (stereo not drawn) | 0% |
| CC12COC3(C(=O)Nc4ccc(Cl)cn4)CC1CCC32C (stereo not drawn) | 0% |
| Cn1c(=O)[nH]c(=O)c2c1nc(NCCCn1ccnc1)n2Cc1cccc(Br)c1 | 0% |
| Cc1c(NC2=NC3(CCCCC3)Cc3ccccc32)c(=O)n(-c2ccccc2)n1C | 2% |
| CCOC(=O)C1CCCN(c2c(Nc3ccc(C)c(C)c3)c(=O)c2=O)C1 (stereo not drawn) | 2% |
| CCc1c(C)c2c(C)nn(-c3ccccc3)c2[nH]c1=O | 0% |
| Cc1cc(NC(=O)CS(=O)(=O)c2cn(Cc3cccc(F)c3)c3ccccc23)no1 | 4% |
